In PubChem BioAssay AID2284155 (EPA ToxCast):
Calls of active or inactive are those of the source. How the source made its calls: active means hit-call score of the fitted dose curve at least 0.9, where 1 is the maximum; inactive means score below 0.9.

target: human Muscarinic Acetylcholine Receptor M4 Antagonism, conducted at France lab site, CHRM4 (gene 1132) (UniProt P08173); assay: ERF_FR_GPCR_hCHRM4: Eurofins (ERF) G Protein-Coupled Receptor (GPCR) Radioligand Binding LeadHunter Assay for human Muscarinic Acetylcholine Receptor M4 Antagonism, conducted at France lab site
Method: ERF_FR_GPCR_hCHRM4 is a biochemical, single-readout assay that uses extracted gene-proteins in a cell-free assay. Measurements were taken 1 hour after chemical dosing in a 96-well plate. See M4 Human Acetylcholine (Muscarinic) GPCR Binding (Antagonist Radioligand) Assay, Cerep.ERF_FR_GPCR_hCHRM4 is an assay component calculated from the ERF_FR_GPCR_hCHRM4 assay. It is designed to measure radioligand binding using a type of binding reporter as detected by scintillation counting with radiometry technology.Data from the assay component ERF_FR_GPCR_hCHRM4 was analyzed at the assay endpoint, ERF_FR_GPCR_hCHRM4, in the positive analysis fitting direction relative to DMSO as the negative control and baseline of activity. Using a type of binding reporter, loss-of-signal activity can be used to understand changes in binding as they relate to gene CHRM4. To generalize the intended target to other relatable targets, this assay endpoint is annotated to the gpcr intended target family, where the subfamily is acetylcholine (Muscarinic).
Human cells are incubated for 60 minutes at room temprature with [3H]4-DAMP ligand (0.2 nM) and 4-Damp methiodide as control inhibitor.Test Sample Requirements: Minimum for 1) Screen: 60 ul of 10 mM stock -OR- 1 mg (pre-weighed) for 10 uM final testing. 2) Dose Response: 90 ul of 10 mM stock -OR- 1 mg (pre-weighed) for a top concentration at 10 uM.

human Muscarinic Acetylcholine Receptor M4 Antagonism, conducted at France lab site, CHRM4 (gene 1132), sequence (P08173 whole entry, looked up): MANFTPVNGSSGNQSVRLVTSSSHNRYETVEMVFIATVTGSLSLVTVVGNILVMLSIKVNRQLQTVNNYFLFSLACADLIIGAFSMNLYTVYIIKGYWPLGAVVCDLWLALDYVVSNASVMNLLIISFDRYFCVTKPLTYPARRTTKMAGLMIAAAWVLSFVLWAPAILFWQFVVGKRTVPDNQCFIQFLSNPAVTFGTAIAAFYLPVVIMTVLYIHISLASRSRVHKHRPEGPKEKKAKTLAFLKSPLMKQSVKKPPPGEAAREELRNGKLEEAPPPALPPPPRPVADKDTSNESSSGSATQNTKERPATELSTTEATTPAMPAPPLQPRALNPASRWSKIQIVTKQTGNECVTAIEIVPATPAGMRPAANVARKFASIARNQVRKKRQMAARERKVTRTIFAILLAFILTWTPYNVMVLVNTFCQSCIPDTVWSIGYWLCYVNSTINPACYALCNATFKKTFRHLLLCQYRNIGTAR

Row | SMILES | AC50
1 | O=C(/C=C/c1ccc(O)cc1)CC(=O)/C=C/c1ccc(O)cc1 | 9.09 µM (active)
